Data as given in the supplement of paper PMC12645437, “Orthogonal IMiD-Degron Pairs Induce Selective Protein Degradation in Cells” (ACS Chemical Biology, 2025).
Over roughly 8,300 sequences, “log2 fold change of degron read counts, EGFP-low vs EGFP+ sorted cells (limma voom), compound-induced degradation” has its median near -1.1; the highest 2% begin near 3.2. For the sample, the highest values were picked, then their nearest neighbours and some sequences at random.

Biological target: T1, CRBN, Q96SW2
T1 chain: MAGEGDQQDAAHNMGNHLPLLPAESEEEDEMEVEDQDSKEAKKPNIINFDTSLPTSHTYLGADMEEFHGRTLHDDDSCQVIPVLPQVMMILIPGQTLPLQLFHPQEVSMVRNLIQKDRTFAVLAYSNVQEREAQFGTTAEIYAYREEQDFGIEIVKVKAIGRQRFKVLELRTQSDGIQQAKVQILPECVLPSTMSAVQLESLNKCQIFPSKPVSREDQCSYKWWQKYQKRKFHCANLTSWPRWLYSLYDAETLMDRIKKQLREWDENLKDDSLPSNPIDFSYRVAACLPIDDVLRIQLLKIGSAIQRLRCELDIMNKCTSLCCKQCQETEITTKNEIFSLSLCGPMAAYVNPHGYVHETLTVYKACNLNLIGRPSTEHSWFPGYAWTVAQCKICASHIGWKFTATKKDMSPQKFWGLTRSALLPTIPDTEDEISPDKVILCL
Assay: log2 fold change of degron read counts, EGFP-low vs EGFP+ sorted cells (limma voom), compound-induced degradation; higher = more compound-induced degradation of the degron-EGFP fusion; degrons are variants of IKZF1/3 zinc finger 2; compound dose not given here
Details: Jurkat, 18 h
Method: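 Pooled library of 8380 IKZF3 ZF2 degron mutants (positions 146-167 varied within the IKZF3 130-189 degron; only the varied core is printed, flanks not printed) fused to EGFP with IRES-mCherry, lentivirally expressed in Jurkat cells. mCherry+ cells were treated with one IMiD compound for 18 h (dose not stated) and FACS-sorted into EGFP-low and EGFP+ populations. Degron sequences were counted by NGS, and log2FC (EGFP-low vs EGFP+) was estimated by limma voom over 3 biological replicates.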

[1] = compound: compound 19 (5-tert-butyl-thalidomide)
[2] = compound: compound 22 (5-morpholino-thalidomide)
[3] = compound: compound 33 (diphenyl IMiD analogue)
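Also: pooled lentiviral library of zinc finger degron-EGFP fusions in mCherry-positive Jurkat cells, FACS-sorted after compound exposure, with degron abundance counted by next-generation sequencing.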

Sequence	log2 fold change of degron read counts [1]	log2 fold change of degron read counts [2]	log2 fold change of degron read counts [3]	log2 fold change of degron read counts (compound: thalidomide)
FVCNQCGHRFTQKGNLLRHIKL [46F_47V_49N_50Q_52G_53H_54R_55F_67L_, Q9UKT9]	-2.83	-3	-2.59	-2.33
FWCPICGHTFTQKGNLLRHIKL [46F_47W_49P_50I_52G_53H_54T_55F_67L_, Q9UKT9]	-1.68	-1.6	-1.41	-2.18
FVCEQCGADFTQKGNLLRHIKL [46F_47V_49E_50Q_52G_53A_54D_55F_67L_, Q9UKT9]	-3.51	-2.64	-2.37	-2.14
FCCNICGAKFTQKGNLLRHIKL [46F_47C_49N_50I_52G_53A_54K_55F_67L_, Q9UKT9]	1.13	0.951	-1.32	1.19
FKCPICGRAFTQKGNLLRHIKL [46F_47K_49P_50I_52G_53R_54A_55F_67L_, Q9UKT9]	-2.37	-1.6	-2.65	-0.307
FHCEVCGAAFTQKGNLLRHIKL [46F_47H_49E_50V_52G_53A_54A_55F_67L_, Q9UKT9]	3.08	2.89	1.84	0.737
FCCEVCGAAFTQKGNLLRHIKL [46F_47C_49E_50V_52G_53A_54A_55F_67L_, Q9UKT9]	3.57	2.96	2.1	2.35
FYCEVCGAAFTQKGNLLRHIKL [46F_47Y_49E_50V_52G_53A_54A_55F_67L_, Q9UKT9]	3.87	3.7	2.98	1.8
FWCNVCGAAFTQKGNLLRHIKL [46F_47W_49N_50V_52G_53A_54A_55F_67L_, Q9UKT9]	1.25	2.85	1.15	-0.34
FCCNVCGAAFTQKGNLLRHIKL [46F_47C_49N_50V_52G_53A_54A_55F_67L_, Q9UKT9]	0.855	0.945	0.918	0.447
FYCPVCGAAFTQKGNLLRHIKL [46F_47Y_49P_50V_52G_53A_54A_55F_67L_, Q9UKT9]	2.93	2.85	2.36	0.969
FNCEVCGAAFTQKGNLLRHIKL [46F_47N_49E_50V_52G_53A_54A_55F_67L_, Q9UKT9]	3.07	1.6	0.0337	0.576
FQCEVCGAAFTQKGNLLRHIKL [46F_47Q_49E_50V_52G_53A_54A_55F_67L_, Q9UKT9]	2.72	3.34	2.22	3.65
FGCEVCGAAFTQKGNLLRHIKL [46F_47G_49E_50V_52G_53A_54A_55F_67L_, Q9UKT9]	2.88	2.24	1.96	1.02
FMCEVCGAAFTQKGNLLRHIKL [46F_47M_49E_50V_52G_53A_54A_55F_67L_, Q9UKT9]	2.23	2.48	2.75	2.28
